The results in this text go back to PMC7819943, “Rice protein-binding microarrays: a tool to detect cis-acting elements near promoter regions in rice”.

In all, about 35,000 sequences were measured (“fluorescence intensity (a.u.)”: median about 10,000, highest 2% from about 52,000 on). The sample holds the highest values, similar sequences and a random draw of the others, so the mix is not that of the screen.

The target of this assay is T1, OsWOX13 (Oryza sativa, UniProt Q5QMM3 1-267).
T1 sequence: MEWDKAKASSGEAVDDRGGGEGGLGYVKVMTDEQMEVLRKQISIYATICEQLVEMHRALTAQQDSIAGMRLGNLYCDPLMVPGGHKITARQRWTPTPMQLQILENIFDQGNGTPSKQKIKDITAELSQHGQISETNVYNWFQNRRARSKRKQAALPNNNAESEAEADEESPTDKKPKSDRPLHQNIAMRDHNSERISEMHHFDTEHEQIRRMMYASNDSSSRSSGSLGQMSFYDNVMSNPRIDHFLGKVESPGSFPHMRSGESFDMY
The assay can be described thus: protein-binding microarray (RPBM); PBS, 2% BSA, 51.3 ng/ul salmon testes DNA, 50 uM zinc acetate, 200 nM TF, 25 C, 1 h; high values mean tight binding. The note with it: protein: recombinant; tags: N-terminal polyhistidine and DsRed monomer fusion (pET32a); label: CyDye5-dUTP incorporated in the synthesized complementary strand; 3' TTTTT single-stranded linker to array surface; dsDNA, one strand shown. A digest of the protocol:
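Binding signal here means per-feature fluorescence intensity in arbitrary units. The values were read on an Axon 4000B scanner after a custom Agilent array, double-stranded by primer extension with Cy5-dUTP, was incubated with 200 nM protein at 25 °C for 1 h in PBS with 2% BSA, salmon testes DNA and 50 µM zinc acetate, then washed. The proteins were transcription factors with an N-terminal polyhistidine tag and DsRed, expressed in E. coli BL21-CodonPlus and purified on Ni–NTA.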
As to “CCTAATAATTAATTAATGATGCACGAGGGATTATCCAACTCGGAGTCACCTAGTGCAG”, the binding signal is 53200 fluorescence intensity (a.u.).

Regarding “GCTATTAGATTGACTATATATGAATTGGAGCTAGTAGTTGCGGAGTCACCTAGTGCAG”, the binding signal is 42900 fluorescence intensity (a.u.).

Regarding “ATATAATTGATAATAAATCAGGGCATGACATGTCACATATCGGAGTCACCTAGTGCAG”, the binding signal was 56400 fluorescence intensity (a.u.).

For “ATGTCATTTTAAAGTTTAATTAATTAGATAATTACCTTCTCGGAGTCACCTAGTGCAG”, the binding signal was 17500 fluorescence intensity (a.u.).

Regarding “GCAATCTTTCATTATCATAATTGGTCGTAGCTTTAATTACCGGAGTCACCTAGTGCAG”, the binding signal was 8430 fluorescence intensity (a.u.).

For the sequence “TCTAAACTGATAATTGCAAATTGTAATTGATAGCATTGAGCGGAGTCACCTAGTGCAG”, the binding signal is 63700 fluorescence intensity (a.u.).

For “AGATAATTCTTACTAGATGATTATTGTATATGCTGCTATCCGGAGTCACCTAGTGCAG”, the binding signal was 9000 fluorescence intensity (a.u.).

Take “AGATTAGATTTAGATTAGTCCTATGTGTCTCTTGCCGGGTCGGAGTCACCTAGTGCAG”: the binding signal was 19100 fluorescence intensity (a.u.).

In the case of “GGTTTGATTGGTTGGAAACAGAGGGGTTCTACTGCTGCGACGGAGTCACCTAGTGCAG”, the binding signal was 55700 fluorescence intensity (a.u.).

In the case of “TTCACTAATCAATCAACTTAATTTGCTCTGTCAATGTGCACGGAGTCACCTAGTGCAG”, the binding signal is 61700 fluorescence intensity (a.u.).

For “TATATATGAGCTATTAGATTGGCTATGGATGAATTGGAGCCGGAGTCACCTAGTGCAG”, the binding signal was 4900 fluorescence intensity (a.u.).

For “TGTGATGTATTTGATTTATGATGTATTTATTTGTGTGTATCGGAGTCACCTAGTGCAG”, the binding signal was 20700 fluorescence intensity (a.u.).

Consider “ATTAATTAAAATCGCGCCCAATTAATCATTTAATCCATCCCGGAGTCACCTAGTGCAG”, for which the binding signal is 40700 fluorescence intensity (a.u.).

As to “AAGTTATATATATTGATGATTTATACAACTTTGTTGGTGACGGAGTCACCTAGTGCAG”, the binding signal is 3620 fluorescence intensity (a.u.).

As for “CTTTACAATTAATACATGTTCCACTTGTCTCTCTCACAGACGGAGTCACCTAGTGCAG”, the binding signal was 4970 fluorescence intensity (a.u.).

In the case of “TTTAATCACAAGCAAATCAATTAACTCATCCATACTCATCCGGAGTCACCTAGTGCAG”, the binding signal was 24200 fluorescence intensity (a.u.).

Take “TGGACATTGACAAAATCACAGATCCAGTAAGTACTAGTATCGGAGTCACCTAGTGCAG”: the binding signal was 3170 fluorescence intensity (a.u.).

Regarding “GATTCCCTTCTTTTCTTTGGTTGATTTCTTTCTGTATTTCCGGAGTCACCTAGTGCAG”, the binding signal was 5880 fluorescence intensity (a.u.).

With “ATTGATAAGCCTAATTTAGACATCAAACCAAACCAGCCCTCGGAGTCACCTAGTGCAG”, the binding signal is 14300 fluorescence intensity (a.u.).

As for “AGGTTGATTAACTGTTTCATGAATTTGGTATGTTTGCAGTCGGAGTCACCTAGTGCAG”, the binding signal was 53300 fluorescence intensity (a.u.).

Consider “CCAAATTCATTAAAATTAACAATAACAATTATATTTGTTTCGGAGTCACCTAGTGCAG”, for which the binding signal was 10900 fluorescence intensity (a.u.).

Take “CATCTGGCGATTGCATATTAATTTGCATGGCGAAGCTTCCCGGAGTCACCTAGTGCAG”: the binding signal was 5830 fluorescence intensity (a.u.).

For “GCAAATTAATTAACTAATTAATTAAACACCCAACTAATCTCGGAGTCACCTAGTGCAG”, the binding signal was 63700 fluorescence intensity (a.u.).

On to “ATCTAAATTGTTTTAGATTTGTGCACAAGAACAAAAGAGACGGAGTCACCTAGTGCAG”, for which the binding signal was 16800 fluorescence intensity (a.u.).

Take “TTGATTGCAGATCAAATGCATGCAATAAGAATGGAGATGGCGGAGTCACCTAGTGCAG”: the binding signal was 19600 fluorescence intensity (a.u.).

In the case of “GTTTAGGACCTTTGATTTGTTGGTGACAGAACCCAAGGCGCGGAGTCACCTAGTGCAG”, the binding signal is 6360 fluorescence intensity (a.u.).

For the sequence “GTTGATGAGAGTGAAATTTGATTGACAAAGGATTGACTGGCGGAGTCACCTAGTGCAG”, the binding signal was 64400 fluorescence intensity (a.u.).

For the sequence “AGCCCCTAAGCCAATCAATTAGCAGGCATCTTTACTCCTACGGAGTCACCTAGTGCAG”, the binding signal was 18500 fluorescence intensity (a.u.).

Take “ATTAATTAATTAGTCGGCCAACCTAGCTGTTGACTGGGAACGGAGTCACCTAGTGCAG”: the binding signal was 55900 fluorescence intensity (a.u.).

For the sequence “TAGGCCCACTAATTAGGCCCATCCAACACGCCGTCCGACGCGGAGTCACCTAGTGCAG”, the binding signal is 4020 fluorescence intensity (a.u.).

On to “TAATAATTAGTGATTAATTATCCTGACCATTGATTCAACACGGAGTCACCTAGTGCAG”, for which the binding signal is 48300 fluorescence intensity (a.u.).

Turning to “TGAGTAATTGATAGTGACACGGCTATCCAACCAATCCAGGCGGAGTCACCTAGTGCAG”, the binding signal is 65100 fluorescence intensity (a.u.).

For “TCATGTCATAAATTAAATTATTTGAAATTATTTGGTACAGCGGAGTCACCTAGTGCAG”, the binding signal was 13900 fluorescence intensity (a.u.).

In the case of “TTGAGCCTAATTACGCCATGATTTGACAATGTGATGCTACCGGAGTCACCTAGTGCAG”, the binding signal was 40200 fluorescence intensity (a.u.).

“AATGTGATTTTCATGTATCCAATTAAAATATTTTAAGAAGCGGAGTCACCTAGTGCAG”: the binding signal is 9180 fluorescence intensity (a.u.).

As to “CAAAATTGGCTCCTCACCCTTGTGCAGATGCAGCCTTCTTCGGAGTCACCTAGTGCAG”, the binding signal is 13700 fluorescence intensity (a.u.).

Regarding “ACTGCTGCCGATTGACTGCTACGAGTAGCTCGCACCTGGCCGGAGTCACCTAGTGCAG”, the binding signal was 7450 fluorescence intensity (a.u.).

As to “TAGATGAGTTAAATATAATTATTTGTATGTTTTAATAAATCGGAGTCACCTAGTGCAG”, the binding signal was 3630 fluorescence intensity (a.u.).

On to “AATAACACAATTGTTGATAATTGTTGGATTACTTTGTGAGCGGAGTCACCTAGTGCAG”, for which the binding signal is 16000 fluorescence intensity (a.u.).

Regarding “AAACCAATTTCAATTACCAATTACTCCCTAATATTAGCTACGGAGTCACCTAGTGCAG”, the binding signal is 18900 fluorescence intensity (a.u.).

In the case of “GAACTAGCTTAATTAAACCACAATTAGAATATATGTAGGACGGAGTCACCTAGTGCAG”, the binding signal was 3750 fluorescence intensity (a.u.).

In the case of “GACAAATTATGGCATTTTAAAATCCAAAATATGGAAAGGGCGGAGTCACCTAGTGCAG”, the binding signal is 14600 fluorescence intensity (a.u.).

As to “TGGGTCATTTATTGATTATTGTATTATTGTTCCTTATATTCGGAGTCACCTAGTGCAG”, the binding signal was 10300 fluorescence intensity (a.u.).

Turning to “AAATATTATAATTGATTGTCGATGAAACATCGGGTTGTACCGGAGTCACCTAGTGCAG”, the binding signal is 46200 fluorescence intensity (a.u.).

Turning to “TCGCTATAATTGACAGCGACCCTACCTTGGGCCACCGGACCGGAGTCACCTAGTGCAG”, the binding signal was 57100 fluorescence intensity (a.u.).

“TATAATTGATCTTTGTAGTTATTTTGTTGCATACATAAGACGGAGTCACCTAGTGCAG”: the binding signal was 29100 fluorescence intensity (a.u.).

Turning to “AGCAAAATTGATTGCTAATCTTCGGTGTCCAGCAGAGCCCCGGAGTCACCTAGTGCAG”, the binding signal is 64900 fluorescence intensity (a.u.).

Take “ATGATTTACTATTAATCTAGTCTATTGCTGAGATATACATCGGAGTCACCTAGTGCAG”: the binding signal was 11000 fluorescence intensity (a.u.).

Take “TTGTGATTTGTTAGAATTGTATTTTACAATGTGTAGTATGCGGAGTCACCTAGTGCAG”: the binding signal was 39800 fluorescence intensity (a.u.).

On to “CATAATGATTGCGTTGAACGTTGGTTGCTTGATCATCTTTCGGAGTCACCTAGTGCAG”, for which the binding signal was 18600 fluorescence intensity (a.u.).

As for “GTTGTACCACTGATTGGACTGCCTGCTTACCGATAATTAACGGAGTCACCTAGTGCAG”, the binding signal is 24500 fluorescence intensity (a.u.).

For the sequence “AGAAAATTAATGTTCAACAAACTCGTCACAAATTAAGTTTCGGAGTCACCTAGTGCAG”, the binding signal was 13600 fluorescence intensity (a.u.).

Turning to “ATAACGAACGGATGAGATTGATCGCTACAATACTCTAGAGCGGAGTCACCTAGTGCAG”, the binding signal is 4050 fluorescence intensity (a.u.).

Consider “GTAAATTGTTTACTATCGAATGTACATGCTATATATATTGCGGAGTCACCTAGTGCAG”, for which the binding signal is 20400 fluorescence intensity (a.u.).

For the sequence “TCAGCTAATCAGCTAACTGGTCCTTTTCCTACTTCCCTTGCGGAGTCACCTAGTGCAG”, the binding signal was 8010 fluorescence intensity (a.u.).

As for “TTCCGATTATTATTTGTATTTATTAATTTAGGATTTCTCTCGGAGTCACCTAGTGCAG”, the binding signal is 8170 fluorescence intensity (a.u.).

Turning to “GAAACGTGATTCAAATGATTATTCAGGTACAATAATCTTACGGAGTCACCTAGTGCAG”, the binding signal is 8070 fluorescence intensity (a.u.).

As to “GTTCGATTGAGATAGCTCTTAACATCAGTGACTTCTAGCCCGGAGTCACCTAGTGCAG”, the binding signal was 3800 fluorescence intensity (a.u.).

Consider “TGAAGATTGATGAGATGGACGGTACCATTGCCGATGCTGTCGGAGTCACCTAGTGCAG”, for which the binding signal is 56700 fluorescence intensity (a.u.).

In the case of “ATGATTGATTGCTTTTCCTAAATCCTAACCATGATGCTGTCGGAGTCACCTAGTGCAG”, the binding signal is 65000 fluorescence intensity (a.u.).

As for “CGTAAACATCTGATGAGTACCTCACATGTTGAACATCTCCCGGAGTCACCTAGTGCAG”, the binding signal was 3900 fluorescence intensity (a.u.).

As for “TAAATTTGATTCCATTTCCGTTGCCTGTTCATTTCGTCGACGGAGTCACCTAGTGCAG”, the binding signal was 6090 fluorescence intensity (a.u.).

On to “CACGATGATTGTTTGTATATGGAAACACCAAAATGGTCTACGGAGTCACCTAGTGCAG”, for which the binding signal was 54700 fluorescence intensity (a.u.).

As to “TTATATTGATTTTCGTATGATTTTGGACACATAAGTACCTCGGAGTCACCTAGTGCAG”, the binding signal was 38200 fluorescence intensity (a.u.).
